This note sets out measurements from PubChem BioAssay (NCATS).

Experiment [1] has as its target Calcium and integrin-binding protein 1 (Homo sapiens) (UniProt Q99828). Briefly: Primary qHTS for Identification of Calcium Integrin Binding Protein 1 (CIB1) Competitor (AID 1508620).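 Note: GST tagged CIB1 binding a fluorescein labelled alphaIIb integrin peptide tracer; top concentration of the series differs between compounds.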 An outline of the steps:
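Fluorescence polarization competition: GST-tagged CIB1 (1 uM final) preincubated with compound 15 min at room temperature, then FITC-labelled alphaIIb peptide (100 nM final) added. After 15 min at room temperature, polarization read at Ex 480/Em 540.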
For orientation: Quantitative high-throughput screening tests each substance at several concentrations.

A short description of experiment [2]: Primary qHTS for inhibitors of nuclear receptor binding SET domain protein 2 (NSD2) in an isogenic RCH-ACV NSD2 p.E1099K mutant (9B) (AID 1645876). Note: nearly all actives have a fitted effect of over 70% in size. Note: potency is the fitted concentration of half-maximal effect.
The nature of experiment [3]: Primary qHTS for inhibitors of nuclear receptor binding SET domain protein 2 (NSD2) in an RCH-ACV wild type WT cells (2C) (AID 1645877). Note: nearly all actives have a fitted effect of over 70% in size. Note: potency is the fitted concentration of half-maximal effect.

Values joined by “and” are separate entries in the source; they are usually repeats but may differ in a detail not shown here. Equal entries are not always repeated. Records with an inconclusive call do not appear. Active and inactive are the calls of the source. Calls come from the whole dose curve; as a rule, active = well fitted curve in the direction sought with a large enough effect; inconclusive = small, poorly fitted or top-dose-only effect, or another doubt; inactive = no such curve, though single readings can be large; an effect the other way counts as inactive or inconclusive.

Sequence of Calcium and integrin-binding protein 1 (Homo sapiens) (Q99828 whole entry, looked up): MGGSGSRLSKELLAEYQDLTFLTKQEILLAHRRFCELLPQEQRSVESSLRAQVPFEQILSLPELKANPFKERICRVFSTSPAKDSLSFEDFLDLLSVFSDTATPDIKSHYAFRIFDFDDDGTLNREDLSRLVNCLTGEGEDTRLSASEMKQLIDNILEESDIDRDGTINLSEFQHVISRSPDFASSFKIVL

For the compound `Cn1ncc2cc(-c3cnc(N)c(Cl)c3N3CCC4(CCNC4=O)CC3)ccc21`, the Potency entry in experiment [1] is “inactive”. Also, the Potency in experiment [2] was 2.05 µM (active) and 3.72 µM (active); in experiment [3], 0.0934 µM (active).
For `C/C=C(/C)C(=O)O[C@H]1C=C(CO)C(=O)[C@H](OC(=O)/C(C)=C/CO)[C@H]1C(C)C`, in experiment [1], the Potency entry is “inactive”. The Potency in experiment [2] and in experiment [3] was 1.79 µM (active) in each case.
With `COC1CC(=O)C23C(=O)NC(Cc4c[nH]c5ccccc45)C2C(C)C2(C)OC2C3/C=C/CC(C)CC1O` (configuration not stated), the Potency result in experiment [1] is “inactive”. Besides, the figures for the Potency in experiment [2] and in experiment [3] were 3.17 µM (active) and 2.52 µM (active), respectively.
Regarding `C=C1C(=O)OC2CC(C)=C(C(C)CCCOC(C)=O)C(OC(=O)CC(C)CC)C12` (configuration not stated), the Potency result in experiment [1] was “inactive”. Further, the Potency in experiment [2] and in experiment [3] was 7.09 µM (active) in each case.
As for `COc1cc(CCC2=NN=C(NC(=O)c3ccc(N4C[C@@H](C)N[C@@H](C)C4)cc3)C2)cc(OC)c1`, the Potency entry in experiment [1] is “inactive”. Also, the Potency in experiment [2] and in experiment [3] was 5.78 µM (active) in each case.
Consider `COC(=O)C1=CO[C@@H](O[C@@H]2O[C@H](CO)[C@@H](O)[C@H](O)[C@H]2O)[C@H]2[C@@H]1C=C[C@]21C=C([C@H](C)OC(=O)/C=C/c2ccc(O)cc2)C(=O)O1`, for which, in experiment [1], the Potency result is “inactive”. Moreover, the Potency in experiment [2] was 0.383 µM (active); in experiment [3], 0.483 µM (active).
With `CC(=O)C1=C(O)C=C2Oc3c(C(C)=O)c(O)c(C)c(O)c3[C@]2(C)C1=O`, the Potency result in experiment [1], in experiment [2] and in experiment [3] was “inactive” throughout.
In the case of `COC(CCc1ccc(O)cc1)CC(=O)CCc1ccc(O)cc1` (configuration not stated), the Potency result in experiment [1] is “inactive”. Besides, the Potency was 5.67 µM (active) in experiment [2] and 8.98 µM (active) in experiment [3].
With `C[C@]12CC[C@@H]3c4ccc(O)c(O)c4CC[C@H]3[C@@H]1CCC2=O`, the Potency result in experiment [1] is “inactive”. The results for the Potency in experiment [2] and in experiment [3] were 18.3 µM (active) and 11.5 µM (active), respectively.
